From PubChem BioAssay
Shown are actives, neighbours in structure and some others; about 4.5% of the full set was active somewhere.
CSC inhib = cancer stem cell viability inhibitors, primary screen, luminescence; cancer stem cell-like cells viability; inhibition, % at 7.5 µM; actives 1.1% (n = 300,000); AID 2717, 2010; in the data active = inhibition above about 75%; tested in HMLE shEcad cells
Jurkat NFkB inh = inhibitors of induced NF-kB luciferase reporter, primary screen, TCR NF-kB activation inhibitor project, cell-based, luminescence, uHTS | Jurkat, PMA/ionomycin-induced NF-kB luciferase reporter | inhibition, % at 4 µM | actives 0.53% (n = 330,000) | AID 435003, 2010; in the data active = inhibition above about 50%
Mdm2 MdmX PPI = inhibitors of human Mdm2-MdmX association, primary screen, cell-based, luminescence, split luciferase, SaOS-2, uHTS; actives 3% (n = 330,000); SaOS-2 split-luciferase Mdm2/MdmX complementation; inhibition, % at 8 µM;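 active = inhibition of at least 50% at 8 µM in the primary screen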
Target sequence (O15151 whole entry, looked up): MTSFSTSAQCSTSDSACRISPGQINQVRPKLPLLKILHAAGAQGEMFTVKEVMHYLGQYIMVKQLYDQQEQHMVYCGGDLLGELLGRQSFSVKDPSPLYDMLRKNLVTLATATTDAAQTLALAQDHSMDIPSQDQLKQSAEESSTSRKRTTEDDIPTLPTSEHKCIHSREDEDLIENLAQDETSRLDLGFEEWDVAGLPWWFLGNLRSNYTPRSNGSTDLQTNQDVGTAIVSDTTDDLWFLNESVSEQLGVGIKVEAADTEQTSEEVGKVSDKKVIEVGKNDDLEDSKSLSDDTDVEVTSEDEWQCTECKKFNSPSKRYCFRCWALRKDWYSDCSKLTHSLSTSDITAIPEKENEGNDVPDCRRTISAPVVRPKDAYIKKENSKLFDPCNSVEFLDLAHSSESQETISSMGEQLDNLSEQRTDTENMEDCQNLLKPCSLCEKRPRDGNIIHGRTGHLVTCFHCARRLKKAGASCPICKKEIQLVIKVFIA
Target sequence (Q00987 whole entry, looked up): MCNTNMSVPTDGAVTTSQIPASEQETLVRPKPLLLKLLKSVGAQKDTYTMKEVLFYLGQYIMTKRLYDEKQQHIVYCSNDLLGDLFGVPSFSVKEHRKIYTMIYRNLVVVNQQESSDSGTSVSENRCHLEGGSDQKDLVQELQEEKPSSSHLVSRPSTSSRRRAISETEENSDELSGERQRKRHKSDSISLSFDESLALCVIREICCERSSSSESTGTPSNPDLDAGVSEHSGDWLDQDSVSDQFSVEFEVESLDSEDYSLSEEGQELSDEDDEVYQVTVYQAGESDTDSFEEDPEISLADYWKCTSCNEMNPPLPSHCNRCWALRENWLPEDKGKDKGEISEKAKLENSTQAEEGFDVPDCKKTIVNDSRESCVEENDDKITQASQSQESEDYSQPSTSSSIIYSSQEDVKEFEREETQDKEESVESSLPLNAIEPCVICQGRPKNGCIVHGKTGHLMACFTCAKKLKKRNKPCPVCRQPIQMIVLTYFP
697 NFkB inh = inhibitors of PMA/ionomycin-induced NF-kB reporter, 697 cells, primary screen, B-cell NF-kB inhibitor project, cell-based, luminescence, uHTS | 697 B-cell NF-kB luciferase reporter, 16 h | inhibition, % at 4 µM | actives 0.33% (n = 330,000); in the data active = inhibition above about 35%
Gli-Sufu block = Gli-Sufu pathway antagonists, primary screen, luciferase luminescence, Sufu-KO-LIGHT cells, uHTS | Sufu-KO-LIGHT fibroblasts, Gli luciferase reporter luminescence | inhibition, % at 5 µM | actives 0.74% (n = 340,000);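 active = inhibition above about 55%, limit read from the data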;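 note: 0% = DMSO-treated cells and 100% = wells with medium but no cells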
aSyn 5UTR inh = MLPCN primary screen, SNCA 5' untranslated region; inhibition, % (tested at 7.5 µM); alpha-synuclein 5'UTR reporter, inhibitor activity; actives 0.82% (n = 300,000); in the data active = inhibition above about 60%;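 note: H4 neuroglioblastoma cells stably carrying SNCA 5'UTR luciferase fusion; 0% = DMSO wells and 100% = positive control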
Gli-Sufu confirm = Gli-SUFU pathway antagonists, confirmation, single concentration, luciferase luminescence, Sufu-KO-LIGHT cells. actives 40% (n = 2,500). shares compounds with Gli-Sufu block. inhibition, % at 5 µM. AID 602428, 2012. Gli luciferase reporter;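 active = mean inhibition at 5 µM reaching about 45%, limit read from the data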;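 note: plate controls were DMSO-treated cells for no effect and wells lacking cells for full effect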
Gli cytotox = cytotoxicity in Sufu-KO-LIGHT cells, confirmation, cytotoxicity control for Gli-SUFU antagonist project, cell-based, ATP luminescence, single concentration; shares compounds with Gli-Sufu block; cytotoxicity, % at 5 µM; actives 32% (n = 2,500);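 active = mean cytotoxicity at 5 µM above about 25%, limit read from the data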;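 note: cells exposed to compound overnight for roughly 16 to 18 hours; plate controls were DMSO wells with cells for no effect and medium without cells for full effect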
Wnt3a counter = Wnt3a reporter signal inhibition, confirmation, counter-screen for Gli-SUFU antagonist project, Wnt-LIGHT cells, luminescence, single concentration | shares compounds with Gli-Sufu block | Wnt3a-driven luciferase reporter | inhibition, % at 6.25 µM | actives 20% (n = 2,500) | AID 651995, 2013;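 active = mean inhibition above about 25%, limit read from the data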
Starred values were filed as active, the others as inactive; ? = inconclusive; / = not tested or not shown.

SMILES	CSC inhib	Jurkat NFkB inh	Mdm2 MdmX PPI	697 NFkB inh	Gli-Sufu block	aSyn 5UTR inh	Gli-Sufu confirm	Gli cytotox	Wnt3a counter
NS(=O)(=O)c1ccc(CCNc2ncnc3sccc23)cc1	1.5	33.4	15.1	26.4	59.6*	-18.0	54.9*	30.7*	28.2*
O=C(Cc1cn(Cc2cccc(Cl)c2)c2ccccc12)N1CCCCCC1	7.9	-4.1	19.6	0.1	6.6	7.6	/	/	/
Cc1ccccc1Cn1c(C)nc2ccccc21	3.4	32.0	12.2	-23.3	68.8*	-0.2	56.1*	36.5*	29.9*
CCCCn1c(=O)[nH]c(=O)c2c1nc(CN(C)Cc1cccc(OC)c1OC)n2CCC	-1.8	/	/	/	63.3*	25.4	16.8	3.8	-7.5
CCCN1CCC(=O)N([C@H](CSc2ccc(OC)cc2)Cc2ccccc2)CC1	8.5	12.7	-23.8	11.1	52.5	20.0	48.4*	18.1	10.2
CC1(C)CCCN(Cc2c(O)ccc3c(=O)c(-c4nc5ccccc5s4)c(N)oc23)C1	?	-29.4	14.3	-95.6	-24.5	-125.1	/	/	/
COc1ccc(-c2nc(N)ncc2-c2csc(C)n2)c(O)c1	6.3	-3.2	7.1	-7.0	99.0*	6.8	23.4	3.1	21.2
COc1ccccc1C(=O)OCc1c(F)cccc1Cl	8.9	3.9	-13.5	16.4	-2.1	12.6	/	/	/
O=C(c1ccc(Cl)cc1)C1CCN(Cc2ccccc2)CC1	-4.5	-0.7	22.3	5.9	10.8	4.2	/	/	/
COc1ccc(Cl)cc1NC(=O)CSc1nc(Nc2ccccc2)nc(N2CCOCC2)n1	-0.3	16.3	41.8	17.1	2.0	8.3	/	/	/
CCn1cnc2c(Nc3cccc(Cl)c3)nc(C#N)nc21	-13.5	-131.0	-80.7	-108.3	-85.1	/	/	/	/
O=C(OCc1cccc(Cl)c1)c1cc([N+](=O)[O-])ccc1N1CCOCC1	/	43.6	14.5	-18.3	13.9	6.2	/	/	/
Cc1c(/C=N/NC(=O)c2ccccc2O)c2ccccn2c1C(=O)c1ccc(F)cc1	0.1	9.5	34.1	1.7	79.2*	14.2	71.2*	1.1	-128.5
COc1cccc(-c2nc(CS(=O)(=O)CC(=O)NCCN3CCOCC3)c(C)o2)c1	-7.8	7.0	-5.5	-4.6	77.1*	1.9	21.4	-0.8	-6.2
CC(C)C(=O)NS(=O)(=O)c1ccc(N)cc1	-14.4	1.7	4.9	-5.8	2.2	-18.3	/	/	/
Cc1ccc(S(=O)(=O)NCCOc2nc(N(C)C)nc(N3CCOCC3)n2)cc1	/	-14.2	12.3	0.9	94.9*	19.6	13.4	10.9	-12.6
COc1ccc(/C=C/C(=O)OCCNC(=O)c2ccncc2)cc1OC	/	-9.6	11.6	0.8	-1.9	1.6	/	/	/
Cc1cc(C)cc(C(=O)N(NC(=O)Nc2ccc(Cl)cc2)C(C)(C)C)c1	-3.7	4.7	28.4	18.0	59.9*	-0.7	21.8	9.7	-3.2
O=C(Cn1ncc2ccccc21)N1CCN(c2cccc(C(F)(F)F)c2)CC1	-11.9	-4.6	24.5	15.1	55.9*	9.0	15.2	0.2	-43.3
CCCNC(=O)c1ccccc1NC(=O)c1ccc2c(=O)n3c(nc2c1)CCC3	1.6	-5.8	-11.7	-9.5	95.7*	-0.4	21.9	14.6	-0.7
CCCCOC(=O)/C=C/c1ccc(OC(=O)OC)c(OC(=O)OC)c1	-2.9	3.1	23.8	16.5	61.9*	-3.7	45.6*	11.4	36.8*
COc1ccc(C2=NN(C(=O)CCC(=O)O)C(c3ccc(F)cc3)C2)cc1 (centres undefined)	3.2	-2.5	11.4	-0.7	-19.2	-4.7	/	/	/
O=C(c1cccc(S(=O)(=O)N2CCN(c3ccccc3)CC2)c1)N1CCCC(C(F)(F)F)C1 (centres undefined)	1.0	20.5	21.7	-38.0	55.0	-1.3	56.7*	15.4	-4.8
Cc1cc(N2CC(C)OC(C)C2)nc(C(C)C)n1 (centres undefined)	-17.1	1.4	-6.2	7.4	51.6	9.3	16.1	18.9	4.7
CCOc1ccc(CCNC(=O)COC(=O)c2ccc[nH]c2=O)cc1OCC	-10.9	0.0	27.9	4.7	-3.1	/	/	/	/
SMILES	CSC inhib	Jurkat NFkB inh	Mdm2 MdmX PPI	697 NFkB inh	Gli-Sufu block	aSyn 5UTR inh	Gli-Sufu confirm	Gli cytotox	Wnt3a counter
CC(C(=O)NCc1ccc2c(c1)OCO2)N1c2cccc3cccc(c23)S1(=O)=O (centres undefined)	5.1	-2.4	11.6	-4.4	0.0	2.1	/	/	/
O=C(/C=C/c1ccc(OCc2ccccc2)c(OCc2ccccc2)c1)c1cccnc1	7.8	5.0	43.9	-1.4	53.4	-61.6	25.3	14.6	-20.2
COc1cccc(CNc2ccc(S(=O)(=O)N3CCCC3)cn2)c1	7.3	2.4	0.0	18.2	1.5	/	/	/	/
Cc1ccc(C(=O)Nc2cccc(NC(=O)c3ccc(C)c([N+](=O)[O-])c3)n2)cc1[N+](=O)[O-]	1.0	1.1	33.4	-5.5	3.4	-8.4	/	/	/
COc1cc2c(cc1OC)CN(C(=O)CCNS(=O)(=O)c1ccccc1F)CC2	/	1.1	18.7	-2.2	-0.3	3.6	/	/	/
CC1=NN(C(N)=S)C(=O)C1N=Nc1ccc(O)cc1 (centres undefined)	/	13.8	1.8	-20.3	57.4*	-46.9	39.4	11.2	-62.9
Cc1csc(=Nc2cccnc2)n1Cc1ccco1	11.3	8.2	5.3	0.5	55.5*	-11.8	4.4	-0.5	-22.1
CC(C)c1ccc(NC(=O)CCCC(=O)NCCc2ccccc2)cc1	-5.5	-4.1	20.7	-3.2	53.4	8.6	21.4	-4.4	-25.2
CCN1CCN(c2oc(-c3ccccc3C)nc2S(=O)(=O)c2ccccc2)CC1	/	-27.4	9.0	-40.0	52.4	/	22.3	2.4	-23.7
Cc1occc1C(=O)N/N=C/c1ccc(OCc2ccccc2)cc1	2.6	-60.6	-23.7	-43.6	-36.5	-137.7	/	/	/
Cc1ccc(NC(=O)CSCC(=O)OCc2cc(=O)oc3cc(O)ccc23)c(C)c1	-13.6	-0.9	5.7	5.7	-7.8	-2.3	/	/	/
